PubChem BioAssay (NCI)
This is part of a sample that, as a whole, favours compounds with a hit. Of some 79,000 tested, about 15% had one in any assay. Calls of active or inactive are those of the source. No stated cut-off is given here; in the data, active means growth inhibition above about 70%; inactive means the rest.

Columns and labels:
[1] = NCI Yeast Anticancer Drug Screen. Data for the wt1 strain (AID 149);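 further: 0% = growth of vehicle-treated wt1 cultures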; details: S. cerevisiae wt1 strain (SPY 50644) growth inhibition, active compounds read high
Outline: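 Vehicle-normalised growth inhibition; strain wt1; compound exposure.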

[2] = NCI Yeast Anticancer Drug Screen. Data for the rad50EPP+ strain (AID 151);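 further: 0% = growth of vehicle-treated control cultures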; details: S. cerevisiae rad50 mutant strain, active compounds read high
Outline: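 Yeast strain carrying rad50 alteration (rad50EPP+) exposed to compounds; growth inhibition measured relative to vehicle-treated controls.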

[3] = NCI Yeast Anticancer Drug Screen. Data for the mgt1 strain (AID 153); details: S. cerevisiae mgt1 mutant growth inhibition, active compounds read high
Outline: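 Yeast mgt1 strain (DNA repair/cell-cycle alteration panel) exposed to compounds; growth inhibition measured relative to vehicle-treated controls.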

[4] = NCI Yeast Anticancer Drug Screen. Data for the rad50 strain (AID 155);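 further: 0% = growth of vehicle-only cultures of the same strain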; details: S. cerevisiae rad50 strain growth inhibition, active compounds read high
Outline: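 A DNA repair-deficient yeast mutant serves as the test organism; compound-induced growth inhibition is calculated against vehicle-treated cells.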

[5] = NCI Yeast Anticancer Drug Screen. Data for the rad14 strain (AID 159);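 further: 0% = growth of vehicle-treated control cultures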; details: S. cerevisiae rad14 strain growth inhibition, active compounds read high
Outline: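 Vehicle-treated cultures served as the baseline for growth inhibition of a DNA repair-mutant yeast strain exposed to each compound.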

[6] = NCI Yeast Anticancer Drug Screen. Data for the sgs1 mgt1 strain (AID 161);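 further: 0% = growth of cultures given vehicle only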; details: S. cerevisiae sgs1 mgt1 strain, active compounds read high
Outline: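 Growth of a repair-deficient yeast mutant was monitored after compound treatment and expressed as inhibition relative to vehicle-treated cultures.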

[7] = NCI Yeast Anticancer Drug Screen. Data for the CLN2oe strain (AID 163);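 further: 0% = growth of vehicle-only control cultures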; details: S. cerevisiae CLN2oe strain, active compounds read high
Outline: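 Yeast cells carrying a defined cell-cycle control alteration were exposed to test compounds. Growth inhibition was scored against vehicle-treated control cultures.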

[8] = NCI Yeast Anticancer Drug Screen. Data for the bub3 strain (AID 167); details: S. cerevisiae bub3 mutant strain, active compounds read high
Outline: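 Inhibition values come from growth of compound-treated mutant yeast normalised to vehicle-treated controls.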

[9] = NCI Yeast Anticancer Drug Screen. Data for the wt2 strain (AID 169);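 further: 0% = growth of vehicle-treated yeast cultures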; details: S. cerevisiae wt2 strain growth inhibition, active compounds read high
Outline: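 Yeast cells were exposed to test compounds, and growth inhibition was measured relative to vehicle-treated controls.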

[10] = NCI Yeast Anticancer Drug Screen. Data for the mlh1 strain (AID 171);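 further: 0% = growth of vehicle-treated control cultures of the same strain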; details: S. cerevisiae mlh1 strain growth inhibition, active compounds read high
Outline: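 Yeast carrying a defined genetic alteration in DNA damage repair or cell cycle control were exposed to test compounds. Growth inhibition was measured relative to vehicle-treated controls.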

[11] = NCI Yeast Anticancer Drug Screen. Data for the sgs1 strain (AID 173);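 further: 0% = growth of vehicle-only control cultures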; details: S. cerevisiae sgs1 mutant, active compounds read high
Outline: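 Yeast mutant strains carrying defined defects in DNA damage repair or cell cycle control were exposed to test compounds. Growth inhibition was scored against vehicle-treated controls.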

[12] = NCI Yeast Anticancer Drug Screen. Data for the mlh1 rad18 strain (AID 175); details: S. cerevisiae mlh1 rad18 strain growth inhibition, active compounds read high
Outline: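 Growth inhibition of the yeast strain was measured after compound exposure and expressed relative to vehicle-treated controls. The strain carries defined defects in DNA damage repair.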

[13] = NCI Yeast Anticancer Drug Screen. Data for the rad18 strain (AID 177); details: S. cerevisiae rad18 mutant growth inhibition, active compounds read high
Outline: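 Yeast carrying a defined DNA damage repair alteration were exposed to compounds. Growth inhibition was expressed relative to vehicle-treated controls.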

[14] = NCI Yeast Anticancer Drug Screen. Data for the mec2-1 strain (AID 157); details: S. cerevisiae mec2-1 strain, active compounds read high
Outline: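 mec2-1 yeast strain, carrying an alteration in DNA damage repair or cell cycle control, was exposed to compounds; growth inhibition was measured relative to vehicle-treated controls.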

[15] = NCI Yeast Anticancer Drug Screen. Data for the cln2 rad14 strain (AID 165);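 further: 0% = growth equal to vehicle treated cultures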; details: S. cerevisiae cln2 rad14 strain, active compounds read high
Outline: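 Yeast carrying cln2 and rad14 alterations (cell cycle control and DNA damage repair) were exposed to compounds. Growth inhibition was measured against vehicle-treated controls.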

[16] = at 5.0 µM (retest, dose inferred, filed as 0.5)
[17] = at 50.0 µM (retest, dose inferred, filed as 5.0)

Measured: growth inhibition

COc1ccc2nc3cccc([N+](=O)[O-])c3c(NCCCO)c2c1
inactive: [1]; at 1.2 µM 15% | [1]; at 3.7 µM 62% | [2]; at 1.2 µM 9% | [2]; at 3.7 µM 35% | [3]; at 1.2 µM 12% | [3]; at 3.7 µM 51% | [7]; at 1.2 µM 6% | [7]; at 3.7 µM 43% | [8]; at 1.2 µM -9% | [8]; at 3.7 µM 14% | [8]; [16] 16% | [9]; at 1.2 µM 6% | [9]; at 3.7 µM 33% | [10]; at 1.2 µM 35%
active: [1]; at 11.0 µM 94% | [1]; at 33.0 µM 97% | [1]; at 100.0 µM 97% | [2]; at 11.0 µM 75% | [2]; at 33.0 µM 94% | [2]; at 100.0 µM 97% | [3]; at 11.0 µM 92% | [3]; at 33.0 µM 96% | [3]; at 100.0 µM 96% | [4]; at 1.2 µM 87% | [4]; at 3.7 µM 93% | [4]; [16] 95% | [4]; at 11.0 µM 95% | [4]; at 33.0 µM 97% | [4]; [17] 98% | [4]; at 50.0 µM 86.8% | [4]; at 100.0 µM 97% | [5]; at 1.2 µM 97% | [5]; at 3.7 µM 98% | [5]; at 11.0 µM 99% | [5]; at 33.0 µM 99% | [5]; at 100.0 µM 95% | [6]; [16] 95% | [6]; [17] 98% | [6]; at 50.0 µM 82.9% | [7]; at 11.0 µM 88% | [7]; at 33.0 µM 95% | [7]; at 100.0 µM 98% | [8]; at 11.0 µM 87% | [8]; at 33.0 µM 97% | [8]; [17] 99% | [8]; at 50.0 µM 85.2% | [8]; at 100.0 µM 99% | [9]; at 11.0 µM 88% | [9]; at 33.0 µM 96% | [9]; at 100.0 µM 98% | [10]; at 3.7 µM 80% | [10]; at 11.0 µM 94% | [10]; at 33.0 µM 97% | [10]; at 100.0 µM 97% | [11]; at 1.2 µM 93% | [11]; at 3.7 µM 95% | [11]; at 11.0 µM 97% | [11]; at 33.0 µM 98% | [11]; at 100.0 µM 97% | [12]; [16] 97% | [12]; [17] 99% | [12]; at 50.0 µM 81.8% | [13]; at 1.2 µM 96% | [13]; at 3.7 µM 96% | [13]; at 11.0 µM 96% | [13]; at 33.0 µM 96% | [13]; at 100.0 µM 97%

COc1ccc2nc(N/N=C/c3sccc3C)cc(C)c2c1
active: [1]; at 33.0 µM 96% | [1]; at 100.0 µM 95% | [2]; at 100.0 µM 76% | [4]; at 33.0 µM 94% | [4]; at 50.0 µM 85.5% | [4]; at 100.0 µM 94% | [14]; at 33.0 µM 96% | [14]; at 50.0 µM 87.5% | [14]; at 100.0 µM 95% | [5]; at 33.0 µM 97% | [5]; at 100.0 µM 90% | [6]; [16] 96% | [6]; [17] 96% | [6]; at 50.0 µM 84.1% | [7]; at 33.0 µM 96% | [7]; at 100.0 µM 94% | [15]; [16] 95% | [15]; [17] 95% | [15]; at 50.0 µM 81% | [8]; [16] 96% | [8]; at 33.0 µM 98% | [8]; [17] 98% | [8]; at 50.0 µM 86% | [8]; at 100.0 µM 96% | [9]; at 33.0 µM 98% | [9]; at 100.0 µM 96% | [10]; at 33.0 µM 97% | [10]; at 100.0 µM 92% | [11]; at 33.0 µM 98% | [11]; at 100.0 µM 95% | [12]; [17] 83% | [12]; at 50.0 µM 87.8% | [13]; at 33.0 µM 98% | [13]; at 100.0 µM 96%
inactive: [1]; at 1.2 µM -39% | [1]; at 3.7 µM -32% | [1]; at 11.0 µM -6% | [2]; at 1.2 µM -18% | [2]; at 3.7 µM -19% | [2]; at 11.0 µM -21% | [2]; at 33.0 µM 15% | [4]; at 1.2 µM -22% | [4]; at 3.7 µM -27% | [4]; [16] 4% | [4]; at 11.0 µM -12% | [4]; [17] 68% | [14]; at 1.2 µM -13% | [14]; at 3.7 µM 4% | [14]; [16] -10% | [14]; at 11.0 µM 12% | [14]; [17] 56% | [5]; at 1.2 µM -50% | [5]; at 3.7 µM -19% | [5]; at 11.0 µM -21% | [7]; at 1.2 µM -2% | [7]; at 3.7 µM -6% | [7]; at 11.0 µM -1% | [8]; at 1.2 µM 12% | [8]; at 3.7 µM 14% | [8]; at 11.0 µM 38% | [9]; at 1.2 µM 18% | [9]; at 3.7 µM 4% | [9]; at 11.0 µM 27% | [10]; at 1.2 µM 8% | [10]; at 3.7 µM -3% | [10]; at 11.0 µM 35% | [11]; at 1.2 µM -30% | [11]; at 3.7 µM -45% | [11]; at 11.0 µM -16% | [12]; [16] -5% | [13]; at 1.2 µM 5% | [13]; at 3.7 µM 16% | [13]; at 11.0 µM 8%
